# Shiga toxin inh – A qHTS for Small Molecule Inhibitors of Shiga Toxin; 290,000 compounds, 9.2% hits; inhibition, % at 38.7 µM; Vero cells, Shiga toxin protein synthesis inhibition reporter; in the data active = inhibition mostly above about 28%, no sharp cut-off; inactive = mostly below about 43%; note: 0% is about no effect
# Cycloheximide cs – Cycloheximide Counterscreen for Small Molecule Inhibitors of Shiga Toxin; AID 2314, 2010; 300,000 compounds, 12% hits; cell reporter, cycloheximide protein synthesis inhibition counterscreen; max response, %; in the data active = max response mostly above about 13%, no sharp cut-off; inactive = mostly below about 14%; note: read at 38.3 µM for the half of the compounds with a filed dose; 0% is about no effect
# NS1 inh – qHTS Assay for Inhibitors of Influenza NS1 Protein Function. Potency, µM (top dose mostly 46.1 µM), for the others: top-dose activity, positive = more growth. 270,000 compounds, 0.4% hits; calls by dose curve; note: potency is the fitted concentration of half-maximal effect; actives are rising curves; nearly all actives have a fitted effect of over 50% in size
#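 OD600 was taken as the measure of yeast growth restored by compound in an NS1-expressing S. cerevisiae strain. Cells had been washed out of glucose medium and diluted 1:100 into galactose -URA medium, pH 6.0.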
# AmpC no deterg – qHTS Inhibitors of AmpC Beta-Lactamase (assay without detergent). Potency, µM (highest dose often 57.1 µM), without a hit: top-dose activity change, negative = inhibition, usual class: inhibitors. P00811. 330,000 compounds, 0.52% hits. AID 485341, 2010. AmpC nitrocefin hydrolysis, absorbance 480 nm, 0.0001% Triton;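 note: potency is the fitted concentration of half-maximal effect; plate controls were no compound for no effect and no enzyme for full effect; nearly all actives have a fitted effect of over 20% in size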
# Target sequence (P00811 whole entry, looked up): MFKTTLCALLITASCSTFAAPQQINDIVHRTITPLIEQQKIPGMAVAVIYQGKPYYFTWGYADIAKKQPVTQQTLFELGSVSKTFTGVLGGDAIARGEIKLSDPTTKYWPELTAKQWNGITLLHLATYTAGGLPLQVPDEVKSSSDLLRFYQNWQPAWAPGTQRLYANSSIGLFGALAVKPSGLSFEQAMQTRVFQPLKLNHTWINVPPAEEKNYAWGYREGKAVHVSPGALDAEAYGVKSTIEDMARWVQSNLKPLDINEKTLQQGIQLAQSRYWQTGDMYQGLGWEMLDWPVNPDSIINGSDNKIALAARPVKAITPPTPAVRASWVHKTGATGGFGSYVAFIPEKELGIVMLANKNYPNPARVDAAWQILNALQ
#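 20 mM phosphate pH 7.0 + 0.01% (detergent screen) or 0.0001% Triton X-100; 5.3 nM AmpC reagent; cpd preinc 15 min RT; nitrocefin (800 uM stock) to start; A480 q20 s × 4 min; Activity was normalised to no-enzyme and no-compound control wells.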
# AmpC detergent – qHTS Inhibitors of AmpC Beta-Lactamase (assay with detergent). Potency, µM (titrated, usually from 114 µM), inactives show top-dose activity change, negative = inhibition, usual class: inhibitors. AmpC hydrolysis of nitrocefin, absorbance 480 nm, 0.01% Triton. 370,000 compounds, 0.041% hits. AID 485294, 2010;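 note: potency is the fitted concentration of half-maximal effect; 0% = no-compound wells and -100% = no-enzyme wells; nearly all actives have a fitted effect of over 25% in size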
#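 20 mM phosphate pH 7.0 + 0.01% (detergent screen) or 0.0001% Triton X-100; 5.3 nM AmpC reagent; cpd preinc 15 min RT; nitrocefin (800 uM stock) to start; A480 q20 s × 4 min; Activity was normalised to no-enzyme and no-compound control wells.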
# * hit, by the source's call; ? = inconclusive; / = no result given. Shown is part of a subset that was picked to be rich in hits. Unless noted, calls come from the whole dose curve; as a rule, active = well fitted curve in the direction sought with a large enough effect; inconclusive = small, poorly fitted or top-dose-only effect, or another doubt; inactive = no such curve, though single readings can be large; an effect the other way counts as inactive or inconclusive.
SMILES,Shiga toxin inh,Cycloheximide cs,NS1 inh,AmpC no deterg,AmpC detergent
COC(=O)c1ccc(CN2C(=O)NC3(CCCCC3)C2=O)cc1,61.3*,119.1*,/,-16.2%,-3.0%
CC(O)CNCc1ccccc1C(F)(F)F (stereo not drawn),21.5,0.7,1.3%,1.4%,3.0%
CC(C)(CO)NC(=O)c1ccc2c(c1)C(=O)c1ccccc1-2,86.1*,51.2*,-2.8%,-7.4%,-2.8%
CCOc1ncccc1C(=O)Nc1nc(C(C)(C)C)cs1,32.3,20.1,/,79.1%,-3.7%
COC(=O)CCc1sc(Nc2ccccc2)nc1-c1ccc(OC)cc1,91.2*,22.9*,-16.7%,-33.7%,-7.3%
COc1cccc(N=CC=C2OC(C)(C)C(C)(C)O2)c1,87.5*,49.4*,/,67.2%,-6.9%
Cc1ccccc1NC1=C/C(=N\S(=O)(=O)c2ccc(C(=O)O)cc2)c2ccccc2C1=O,36.3*,18.6,-4.9%,-25.8%,?
COc1cc(/C=N\Nc2nc(-c3ccc(C)cc3)c(NC(C)=O)s2)ccc1O,50.7,18.6*,7.8%,-12.2%,-7.6%
O=C(CSc1ccc(-c2ccco2)nn1)N1CCCCC1,62.3*,60.9*,/,-22.9%,1.6%
O=C(Cn1cnc2ccccc2c1=O)c1ccc(Br)cc1,45.0*,27.7*,-42.8%,-24.1%,6.7%
O=C(CCn1c(=O)oc2ccccc21)N1CCC2(CC1)OCCO2,19.3,13.5*,-3.1%,-1.5%,-7.6%
COc1ccc(C(=O)CSc2nccn2C)c(OC)c1,57.4*,50.3*,10.9%,-5.0%,-3.7%
COc1ccccc1/C=C/C=N/NC(=O)c1ccccn1,55.5*,22.6*,/,-9.7%,-1.9%
O=C(Cc1ccc(Cl)cc1)SCc1ccccc1,/,/,/,-15.6%,1.2%
O=C(NC(=S)Nc1ccc(Cl)cc1)c1ccccc1,71.5*,89.3*,9.5%,-26.6%,2.6%
CC(C)OC(=O)CSc1nc2cc3c(cc2cc1C#N)OCO3,33.2,7.0,9.7%,-20.1%,0.3%
c1ccc(-c2n[nH]c(-c3ccccc3)c2-c2nc3ccccc3[nH]2)cc1,-13.1,-3.3,-8.3%,-24.2%,0.1%
O=C(NC(Cc1ccccc1)C(=O)O)C1CCN(S(=O)(=O)c2ccccc2C(F)(F)F)CC1 (stereo not drawn),12.8,-2.3,-3.4%,5.2%,-2.6%
COC(=O)N1C(=O)[C@@](c2ccccc2)(C2CCCCC2)N1C(=O)OC,13.1,10.6*,-17.9%,65.7%,-8.6%
CC(C)c1ccc(-c2nnn(CCC(=O)O)n2)cc1,-19.5,-4.2,?,-5.5%,-6.6%
NC(=S)NNC(=O)c1ccccc1,27.2,-3.2,11.1%,-18.4%,-7.1%
O=C(Cc1ccc(Cl)cc1)N1CCN(c2ccccc2)CC1,62.5,31.1*,-34.7%,40.5%,-6.1%
CC(CN(C)Cc1ccccc1)OC(=O)c1ccccc1F (stereo not drawn),-8.9,0.3,-2.6%,4.2%,?
COc1ccccc1NCc1nnc2n1CCCCC2,/,/,/,/,10.8%
O=C(c1ccc(F)cc1)N1CCCC(C(=O)N2CCc3ccccc3C2)C1 (stereo not drawn),15.8,-2.2,-3.3%,24.1%,-6.7%
SMILES,Shiga toxin inh,Cycloheximide cs,NS1 inh,AmpC no deterg,AmpC detergent
Cc1ccccc1SC1CCN(Cc2nc(C3CC3)no2)CC1,25.2,19.3*,-2.7%,69.0%,3.8%
COc1cc(C2Nc3ccccc3C(=O)N2c2ccccc2OC)ccc1O (stereo not drawn),18.3,6.0,-1.8%,-43.4%,-11.6%
O=C(Nc1ccc(O)cc1)N1CCOCC1,8.3,0.7,3.7%,-28.0%,-12.1%
CCN1CCN(C(=O)c2cc3cc(Cl)ccc3[nH]2)CC1,24.9,1.3,4.2%,27.9%,-2.6%
CCOC(=O)Cc1ccc(NC(=O)NC(C)c2c(-n3cccc3)sc(C)c2C)cc1 (stereo not drawn),/,/,/,/,-4.1%
Cc1ccc(CSc2ccc(-c3cccs3)nn2)cc1,46.7*,46.2*,10.2%,-19.9%,?
Cc1cc(C)c2c(c1)/C(=N/NC(=O)c1ccc(O)cc1)CCC2,36.1*,22.3*,/,87.3%,-1.4%
Cc1[nH]n(C(N)=S)c(=O)c1N=Nc1ccc(Br)cc1,42.4*,27.1*,-42.7%,-14.8%,-9.3%
Cc1ccc(NC(=O)C2CCN(S(=O)(=O)c3cc([N+](=O)[O-])ccc3Cl)CC2)nc1,/,/,/,-35.8%,/

# Source: PubChem BioAssay (National Center for Advancing Translational Sciences (NCATS))
